Potency and activity (max response) data for 18 compounds are collected here from PubChem BioAssay (NCATS).

Test [1] is described as follows: Viability qHTS for spleen associated tyrosine kinase inhibitor (SYKi) naive MV4-11 cells (AID 1963823). Also: nearly all actives have a fitted effect of over 40% in size. The method in brief:
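Luminescence from CellTiter-Glo, developed 10 min at room temperature, gave viability of MV4-11 cells never exposed to SYK inhibitor. Cells (500/well) had been incubated with compounds for 72 hr under standard culture conditions.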
(In general: qHTS replaces the single test concentration by a dilution series.)

A short description of test [2]: Viability qHTS for spleen associated tyrosine kinase inhibitor (SYKi) drug resistant MV4-11 cells (AID 1963824). Also: nearly all actives have a fitted effect of over 35% in size. In outline:
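SYK inhibitor-resistant MV4-11 AML cells, 500 per well, added to predispensed compounds and incubated 72 hr at 37 C, 5% CO2. Viability measured by CellTiter-Glo luminescence after 10 min at room temperature.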

A short description of test [3]: Quantitative highthroughput screen to assess conditional lethalithy of P12 Ichikawa cells grown in Human Plasma-Like Medium with dialyzed fetal bovine serum (HPLM+ds) (AID 1963879). Also: nearly all actives have a fitted effect of over 35% in size. As to Viability: series mostly up to about 46 µM. Conditions: Potency: viability. The method in brief:
(§1)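 Each medium arm—HPLM with 10% dialyzed FBS, or RPMI1640 with 5 mM glucose and 10% untreated or dialyzed FBS—was screened against an 11-point, 3-fold compound titration for 48 h at 37 °C, with CellTiter-Glo luminescence as endpoint.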

Test [4] is described as follows: Quantitative highthroughput screen to assess conditional lethalithy of P12 Ichikawa cells grown in RPMI1640 with dialyzed fetal bovine serum (RPMI+ds) (AID 1963880). Also: nearly all actives have a fitted effect of over 35% in size.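 As to Viability: 100% = DMSO wells and 0% = empty wells on each plate.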 Conditions: Potency: P12-Ichikawa viability. The method in brief: as §1
Test [5] is described as follows: Quantitative highthroughput screen to assess conditional lethalithy of P12 Ichikawa cells grown in RPMI1640 with untreated serum (RPMI+s) (AID 1963881). Also: nearly all actives have a fitted effect of over 35% in size.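 As to Viability: series mostly up to about 46 µM; 100% = DMSO wells and 0% = empty wells without cells.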 Particulars: Potency: viability. In outline: as §1
The nature of test [6]: Quantitative highthroughput screen to assess conditional lethalithy of SEM cells grown in Human Plasma-Like Medium with dialyzed fetal bovine serum (HPLM+ds) (AID 1963882). Also: nearly all actives have a fitted effect of over 35% in size. The method in brief: as §1
Test [7] in a line: Quantitative highthroughput screen to assess conditional lethalithy of SEM cells grown in RPMI1640 with unreated serum (RPMI+s) (AID 1963883). Also: nearly all actives have a fitted effect of over 35% in size.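 As to Viability: 100% = DMSO wells and 0% = empty wells without cells.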 In outline:
as §1

The nature of test [8]: Quantitative highthroughput screen to assess conditional lethalithy of SEM cells grown in RPMI1640 with dialyzed fetal bovine serum (RPMI+ds) (AID 1963884). Also: nearly all actives have a fitted effect of over 35% in size.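 As to Viability: series mostly up to about 46 µM; 100% = DMSO control wells and 0% = empty wells without cells.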 The method in brief: as §1
Test [9] in a line: Cellular viability qHTS for adrenocortical cancer (ACC) cell line NCI-H295R (AID 1963990). Also: nearly all actives have a fitted effect of over 60% in size. In outline: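 IC50 and maximal efficacy derive from four-parameter logistic modelling of titration curves, with reads scaled between DMSO-only wells (0%) and doxorubicin hydrochloride (100% inhibition). Compounds spanned up to 46 uM over 48 h.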
Test [10] in a line: Quantitative highthroughput screen to assess conditional lethalithy of NOMO1 cells grown in Human Plasma-Like Medium with dialyzed fetal bovine serum (HPLM+ds) (AID 1963878). Also: nearly all actives have a fitted effect of over 35% in size. The method in brief:
as §1

A short description of test [11]: Cellular viability qHTS for adrenocortical cancer (ACC) cell line SW-13 (AID 1963989). Also: nearly all actives have a fitted effect of over 65% in size.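 As to activity (max response): cells grown in serum-free medium with ITS supplement; % is scaled to controls: 0 for no effect and ±100 for the full control effect.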 Conditions: SW-13 ACC cells viability, CellTiter-Glo, 48 h; activity (max response): active compounds read low. The method in brief:
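Luminescent ATP read-out (CellTiter-Glo, 20 min at room temperature) measured metabolically competent SW-13 cells after 48 h compound treatment. Final concentrations spanned up to 46 uM; bortezomib served as positive control.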

“And” between values parts separate entries of the source, which are not always exact repeats. Identical values can stand only once. Inconclusive results are not listed. Unmarked numbers belong to inactive results. The source made the active and inactive calls. Calls follow the shape of the dose curve; as a rule, active = well fitted curve in the direction sought with a large enough effect; inconclusive = small, poorly fitted or top-dose-only effect, or another doubt; inactive = no such curve, though single readings can be large; an effect the other way counts as inactive or inconclusive.
Potency is read from the fitted curve at half-maximal effect.

Consider `CC(C)n1cnc2c(NCCc3ccc(O)cc3)nc(-c3csc4ccccc34)nc21`, for which the Potency in test [1] was 14.8 µM (active); in [2], 14.8 µM (active); in test [3], 3.72 µM (active); in test [4] it was 13.2 µM (active); in test [5], 14.8 µM (active); in [6], 13.2 µM (active). Besides, the Potency in test [7] is 7.43 µM (active); in test [8] it was 5.26 µM (active). The Potency result in test [9] is “inactive”.

For `Nc1nccc(Oc2ccc(NC(=O)c3c[nH]cc(-c4ccc(F)cc4)c3=O)cc2F)c1Cl`, the Potency in [1] was 0.0295 µM (active); in test [2], 0.0291 µM (active); in [10] it was 20.9 µM (active); in [4], 26.4 µM (active); in test [7], 0.59 µM (active); in test [11] it was 8.91 µM (active).

Turning to `S=C(NCc1ccc2c(c1)OCO2)N1CCN(c2ncnc3c2oc2ccccc23)CC1`, the Potency in test [1] was 3.32 µM (active); in test [2], 1.86 µM (active); in test [10] it was 38.2 µM (active); in test [7], 42.9 µM (active); in test [8], 27 µM (active).

Regarding `C[C@@H](Oc1cc(-n2cnc3ccc(CN4CCN(C)CC4)cc32)sc1C(N)=O)c1ccccc1C(F)(F)F`, the Potency was 0.0209 µM (active) in [1]; 0.0105 µM (active) in test [2]; 0.0296 µM (active) in [3]; 0.0332 µM (active) in [4]; 0.0332 µM (active) in [5]; 0.0332 µM (active) in test [7]. The Potency in test [11] is 0.0501 µM (active).

As to `Nc1nc(N)c2nc(-c3cccc(O)c3)c(-c3cccc(O)c3)nc2n1`, the Potency in test [1] is 13 µM (active); in test [2], 14.6 µM (active); in test [10], 10.5 µM (active); in test [6] it was 10.5 µM (active); in [7] it was 18.7 µM (active).

In the case of `O=C(O)C1(Cc2cccc(Nc3nccs3)n2)CCC(Oc2cccc(Cl)c2F)CC1` (centres undefined), the Potency was 0.517 µM (active) in [1]; 461 nM (active) and 468 nM (active) in test [2]; 2.35 µM (active) in test [3]; 2.64 µM (active) in test [5]; 2.96 µM (active) in test [6].

With `Clc1cccc(-c2nnnn2Cc2cccnc2)c1Cl`, the Potency entry in test [1] and in test [2] was “inactive” each time. Further, the Potency in test [3] was 7.43 µM (active).

Take `NC(=O)[C@H]1CCS[C@@H]2C[C@]3(CCCN3C(=O)Cc3ccc(NC(=O)COc4ccc(Cl)cc4Cl)cc3)C(=O)N12`: the Potency in test [1] is 3.26 µM (active); in test [2], 2.91 µM (active); in test [3], 0.588 µM (active); in test [4], 1.48 µM (active); in test [5], 1.17 µM (active); in test [8], 1.86 µM (active). Also, the Potency in test [9] is 3.98 µM (active).

For `COc1cccc2c(NCc3ccccc3)nc(-n3c(N)nc4ccccc43)nc12`, the Potency in [1] was 2.35 µM (active); in [2], 2.91 µM (active); in test [3], 16.6 µM (active); in test [4], 18.7 µM (active); in test [5] it was 16.6 µM (active); in [6] it was 9.35 µM (active). Moreover, the Potency in test [7] is 5.9 µM (active); in [8], 14.8 µM (active).

Turning to `C#Cc1cccc(Nc2ncnc3cc(OCCOC)c(OCCO)cc23)c1`, the Potency in test [1] is 1.48 µM (active); in [2], 2.63 µM (active); in test [10] it was 9.35 µM (active); in [7] it was 20.9 µM (active); in test [11] it was 6.31 µM (active).

In the case of `O=C(Nc1nnc(-c2ccco2)o1)c1cc(-c2ccccc2)nc2ccccc12`, the Potency is 13.2 µM (active) in [1]; 13.2 µM (active) in test [2]; 5.9 µM (active) in test [10]; 26.4 µM (active) in test [5]; 4.69 µM (active) in test [7]; 20.9 µM (active) in [8]. Besides, the figures for the Potency in [11] and in test [9] were 20 µM (active) and 10 µM (active), respectively.

As to `Cc1c(CN2CCN(S(C)(=O)=O)CC2)sc2c(N3CCOCC3)nc(-c3cnc(N)nc3)nc12`, the figures for the Potency in test [1], in [2] and in test [3] were 0.146 µM (active), 0.366 µM (active) and 0.418 µM (active), respectively.

For the compound `CO[C@@H]1[C@@H](OC(N)=O)[C@@H](O)[C@H](Oc2ccc3c(O)c(NC(=O)c4ccc(O)c(CC=C(C)C)c4)c(=O)oc3c2C)OC1(C)C`, the Potency entry in test [1], in test [2], in test [3], in test [4], in test [5] and in test [7] was “inactive” in each case. The Potency result in test [8] and in [9] was “inactive” in each case. Further, the activity (max response) in test [11] is 15.7% and -3.94%.

As for `Cn1cnc(-c2cc3nccc(Oc4ccc(NC(=S)NC(=O)Cc5ccccc5)cc4F)c3s2)c1`, the Potency in test [1] is 0.0259 µM (active); in test [2] it was 36.6 nM (active) and 166 nM (active); in test [3], 23.5 µM (active); in test [4], 18.7 µM (active); in [5], 18.7 µM (active); in test [6], 0.59 µM (active). Besides, the Potency in test [7] is 1.18 µM (active); in test [8], 0.0662 µM (active); in test [11] it was 22.4 µM (active); in test [9], 14.1 µM (active).

Take `C[C@H](Cc1ccc(O)c(O)c1)[C@@H](C)Cc1ccc(O)c(O)c1`: the Potency in test [1] was 1.46 µM (active); in test [2], 1.86 µM (active) and 1.03 µM (active); in test [3], 20.9 µM (active); in [5], 18.7 µM (active).

As for `Cn1cnc2c(F)c(Nc3ccc(Br)cc3F)c(C(=O)NOCCO)cc21`, the Potency was 0.206 µM (active) in test [1], 0.146 µM (active) in test [2] and 17.8 µM (active) in test [11]. The Potency result in [3], in [4], in [5] and in [9] was “inactive” throughout.

`COc1cc2c(cc1Cc1cccc(Cl)c1F)c(=O)c(C(=O)O)cn2[C@H](CO)C(C)C`: the Potency was 5.9 µM (active) in [1]; 7.42 µM (active) in test [2]; 26.4 µM (active) in test [3]; 16.6 µM (active) in test [4]; 16.6 µM (active) in test [5]; 25.1 µM (active) in test [9].

As for `CN(C)c1ccc2cc(C(=O)N[C@@H](CCCN=C(N)CCl)C(=O)NCc3ccccc3)ccc2c1`, the Potency in test [1] is 5.25 µM (active); in [2] it was 4.68 µM (active); in test [10], 23.5 µM (active); in [7], 26.4 µM (active); in test [8], 26.4 µM (active). Also, the activity (max response) in test [11] was -6.76%. Besides, in test [9], the Potency entry is “inactive”.
